Compounds without any hit were thinned out: in the full panel of roughly 83,000, 20% have a hit.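 Compound tested at a single concentration for 48 hours in 96-well plates; a percent growth value below 10 was scored as active.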 The source made the active and inactive calls.
These compounds were tested on NCI/ADR-RES ovarian (assay: NCI-60 one-dose screen, 48 h (100 = growth as untreated, 0 = no growth, -100 = all killed)). Conditions: 10 µM.
Method: Growth inhibition of the NCI/ADR-RES human […] tumor cell line is measured as a screen for anti-cancer activity. Cells are grown in 96 well plates and exposed to the test compound for 48 hours. Compounds are tested at a single concentration, which is 10^-5 M for most compounds. The reported endpoint is percent growth (GI% or GIPRCNT), where numbers from 0 - 100% represent growth inhibition, and numbers from -100% - 0 represent cell death. For example, a value of 40 represents 60% growth inhibition. A value of 0 means no net growth occurred over the course of the experiment. A value of -40 indicates 40% of cells at the beginning of the experiment died by the end of the experiment. A value of -100 means all cells are dead at the end of the experiment.
NCI-60 Human Tumor Cell Lines Screen was performed using the standard one-dose NCI protocol, which is described in more detail at https://dtp.cancer.gov/discovery_development/nci-60/default.htm.
Compounds with GIPRCNT values below 10 were considered active. Activity score was based on GIPRCNT using the following formula: […]
Score is 0 for GIPRCNT values of 100 or above, 50 for GIPRCNT values of 0, and 100 for GIPRCNT values of -100.

Question: With `COc1cc2cc(c1Cl)N(C)C(=O)C[C@H](OC(=O)[C@H](C)N(C)C(C)=O)[C@]1(C)O[C@H]1[C@H](C)[C@@H]1C[C@@](O)(NC(=O)O1)[C@H](OC)C=C/C=C(\C)C2` as the compound, how does the growth read?
Answer: 3.31% (active)

Question: For `Cc1ccc(N)cc1[N+](=O)[O-]`, which growth is on record?
Answer: 102% (inactive)

Question: With `Cc1cc(NC(=O)CSCC(=O)O)no1` as the compound, how does the growth read?
Answer: 107% (inactive)

Question: For `CC1=C(/C=C/C(C)=C/C=C/C(C)=C/CO)C(C)(C)CCC1`, which growth is on record?
Answer: 103% (inactive)

Question: Which growth does the source give for `CO[C@H]1C[C@@H]2CC[C@@H](C)[C@@](O)(O2)C(=O)C(=O)N2CCCC[C@H]2C(=O)O[C@H]([C@H](C)C[C@@H]2CC[C@@H](O)[C@H](OC)C2)CC(=O)[C@H](C)C=C(C)[C@@H](O)[C@@H](OC)C(=O)[C@H](C)C[C@H](C)/C=C/C=C/C=C1C` here?
Answer: -10.4% (active)

Question: For `S=C1CCCCCN1`, which growth is on record?
Answer: 104% (inactive)

Question: With `O=[N+]([O-])c1ccc(CO)cc1` as the compound, how does the growth read?
Answer: 107% (inactive)

Question: For `COC(=O)CCCCC1=CCC2C(=O)C=C(O)C2C1` (stereo not given), which growth is on record?
Answer: 103% (inactive)

Question: `O=c1cc2oc3cc(O)c(O)cc3c(-c3ccccc3O)c-2cc1O` was tested. Which growth did it give?
Answer: 78.4% (inactive)

Question: For `CC(=O)C1CCCCC1`, which growth is on record?
Answer: 107% (inactive)

Question: How did the growth turn out when `OC1OC(COC(c2ccccc2)(c2ccccc2)c2ccccc2)C(O)C(O)C1O` (stereo not given) was run?
Answer: 104% (inactive)

Question: Which growth does the source give for `CN(C)C(C)(C)CC(C)(C)C` here?
Answer: 103% (inactive)

Question: With `COC(=O)c1cc(-c2ccc(Cl)c(Cl)c2)[nH]c(=O)c1C#N` as the compound, how does the growth read?
Answer: 105% (inactive)

Question: With `C#CCSc1nnnn1-c1ccc(Br)c(C)c1` as the compound, how does the growth read?
Answer: 84.6% (inactive)

Question: `CCOC(=O)c1cc(/C=C/c2cccc(Cl)c2)on1` was tested. Which growth did it give?
Answer: 91% (inactive)

Question: With `CCCCC1C(=O)N(c2ccccc2)N(c2ccccc2)C1=O` as the compound, how does the growth read?
Answer: 103% (inactive)

Question: How did the growth turn out when `CCCCOC(=O)c1ccc(C(C)C)cc1` was run?
Answer: 97.3% (inactive)

Question: With `NC(N)=Nc1cc2ccccc2c2ccccc12` as the compound, how does the growth read?
Answer: 95.1% (inactive)

Question: For `COc1cccc(/C=N/NC(=S)NC2CC3CCC2C3)c1O` (stereo not given), which growth is on record?
Answer: 15.4% (inactive)

Question: With `COc1cc(/C=C(\C#N)C(=O)c2ccccc2)ccc1OCc1ccccc1` as the compound, how does the growth read?
Answer: 98.4% (inactive)

Question: `COc1cc(C(N)=O)cc(OC)c1OC` was tested. Which growth did it give?
Answer: 101% (inactive)

Question: For `c1ccc(CN2COc3c(ccc4c3OCN(Cc3ccccc3)C4)C2)cc1`, which growth is on record?
Answer: 16.6% (inactive)

Question: With `CCCCNC(=O)C(=O)NCCCC` as the compound, how does the growth read?
Answer: 104% (inactive)

Question: Which growth does the source give for `COc1ccc2c(c1)CCc1c-2n[nH]c1-c1[nH]nc2c1CCc1cc(OC)ccc1-2` here?
Answer: 33.9% (inactive)

Question: How did the growth turn out when `O=c1cc(-c2ccccc2)nc2cc(-c3ccco3)[nH]n12` was run?
Answer: 98.9% (inactive)

Question: `CNc1nc(NC)c2cn[nH]c2n1` was tested. Which growth did it give?
Answer: 108% (inactive)

Question: How did the growth turn out when `COc1ccc(-c2cc3c(nn2)-c2ccccc2C3=O)cc1` was run?
Answer: 60.9% (inactive)

Question: How did the growth turn out when `Clc1ccc(-c2n[nH]c3c2Cc2ccccc2-3)cc1Cl` was run?
Answer: 95.1% (inactive)

Question: With `CCOC(=O)CNN` as the compound, how does the growth read?
Answer: 112% (inactive)

Question: With `Cc1cc(C(O)(c2ccc(Nc3ccccc3)cc2)c2ccc(Nc3ccc(S(=O)(=O)O)cc3)cc2)ccc1N` (stereo not given) as the compound, how does the growth read?
Answer: 18.8% (inactive)

Question: With `Cc1ccc(C)n1-c1ccsc1C(=O)NNC(=O)CCl` as the compound, how does the growth read?
Answer: 98.5% (inactive)

Question: `CCOC(=O)CSc1c([N+](=O)[O-])ncn1C` was tested. Which growth did it give?
Answer: 101% (inactive)

Question: Which growth does the source give for `OC(c1ccccn1)C(O)c1ccccn1` (stereo not given) here?
Answer: 111% (inactive)

Question: Which growth does the source give for `CN(c1ccccc1)c1ncnc2c1ncn2C` here?
Answer: 105% (inactive)

Question: With `Cc1ccc(C(=O)c2ccccc2)c(C)c1` as the compound, how does the growth read?
Answer: 99.7% (inactive)

Question: `O=[N+]([O-])c1ccc(S(=O)(=O)NN=C2CCCCC2)cc1` was tested. Which growth did it give?
Answer: 115% (inactive)

Question: `CN(C)C(=O)Oc1cccc([N+](C)(C)C)c1` was tested. Which growth did it give?
Answer: 114% (inactive)

Question: Which growth does the source give for `CCC(C#N)(CC)c1ccccc1` here?
Answer: 102% (inactive)

Question: How did the growth turn out when `O=C(O)CCC(NC(=O)OCc1ccccc1)C(=O)O` (stereo not given) was run?
Answer: 107% (inactive)

Question: Which growth does the source give for `Nc1ccc(N=Nc2ccc(S(=O)(=O)O)cc2)c2ccccc12` here?
Answer: 97.3% (inactive)

Source: PubChem BioAssay (NCI)
